Source: PubChem
KDM4E inh – JMJD2E (human) inhibition. B2RXH2. JMJD2E catalytic domain, FDH-coupled NADH fluorescence (FDH is formaldehyde dehydrogenase). Potency, µM (top dose mostly 57.1 µM), actives largely listed as inhibitors. 230,000 compounds, 1.6% hits. AID 2147; note: nearly all actives have a fitted effect of over 50% in size
Target sequence (B2RXH2 1-337 limits assumed): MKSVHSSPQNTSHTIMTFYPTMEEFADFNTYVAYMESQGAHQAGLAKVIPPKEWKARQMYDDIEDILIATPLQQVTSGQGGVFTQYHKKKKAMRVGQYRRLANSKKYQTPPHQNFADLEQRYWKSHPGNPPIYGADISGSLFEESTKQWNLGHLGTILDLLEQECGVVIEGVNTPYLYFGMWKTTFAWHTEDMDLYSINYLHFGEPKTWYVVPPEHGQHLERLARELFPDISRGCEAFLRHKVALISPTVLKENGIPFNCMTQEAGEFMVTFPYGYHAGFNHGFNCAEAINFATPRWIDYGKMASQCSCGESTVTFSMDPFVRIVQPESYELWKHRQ
HPGD inh – inhibitors of human 15-hydroxyprostaglandin dehydrogenase (HPGD) | purified HPGD, NADH fluorescence kinetic, PGE2 substrate | Potency, µM, usual class: inhibitors | 150,000 compounds, 4.3% hits
Target sequence (P15428 whole entry, looked up): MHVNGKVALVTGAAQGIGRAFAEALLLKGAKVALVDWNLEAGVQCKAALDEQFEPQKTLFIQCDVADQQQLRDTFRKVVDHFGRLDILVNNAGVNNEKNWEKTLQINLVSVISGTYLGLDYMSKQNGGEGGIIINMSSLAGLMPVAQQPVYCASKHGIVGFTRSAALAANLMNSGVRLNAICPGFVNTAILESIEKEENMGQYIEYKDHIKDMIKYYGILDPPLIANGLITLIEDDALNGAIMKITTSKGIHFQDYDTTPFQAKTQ
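20 nM HPGD preincubated 15 min at room temperature with compound in 50 mM Tris-HCl pH 8, 0.01% Tween 20. Started with 1 mM NAD+ and 30 uM prostaglandin E2; NADH fluorescence (360/450 nm) read 5 times over 30-s intervals, last minus first.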
PNC inhibitor – perinucleolar compartment assembly inhibition | PC3M PTB-GFP, PNC prevalence imaging, 16 h; active compounds read low | activity change (PNC), negative = inhibition, % at 10 µM | 140,000 compounds, 3.1% hits | AID 2417;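 active = readout at or below -70, meaning at least 70% loss of cells showing the perinucleolar compartment, a nuclear body marking cancer cells; inconclusive = readout between -30 and a set limit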
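Compounds are pinned in duplicate onto adhered PC3M cells stably expressing GFP-tagged PTB and incubated 16 h at 37 C. Cells are then fixed, nuclei stained with Hoechst, and PNC-positive cells counted.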
ALDH1A1 block – ALDH1A1 (human) enzyme inhibition | Purified ALDH1A1, NADH fluorescence, propionaldehyde substrate | Potency, µM (series often up to 75.3 µM), actives largely listed as inhibitors | 220,000 compounds, 7.3% hits
Each line names hits and unclear results; the compound was inactive in the other large screens. Shown are actives, neighbours in structure and some others; about 11% of the full set was active somewhere. Unless noted, calls come from the whole dose curve; as a rule, active = well fitted inhibition curve with a large enough effect (not every such curve was filed as active); inconclusive = small, poorly fitted or top-dose-only effect, or another doubt; inactive = no such curve, though single readings can be large or run the other way.

CC1(C)OC(c2ccccc2)=C/C(=C/C=Nc2ccccc2)O1	ALDH1A1 block 4.5µM
O=C(O)COc1ccc2c(-c3ccccc3)cc(=O)oc2c1	HPGD inh 18µM, PNC inhibitor inconclusive, ALDH1A1 block inconclusive
COc1ccc(N=c2ssnc2Cl)cc1	KDM4E inh 20µM, HPGD inh 2.82µM, ALDH1A1 block 1.78µM
N#CC1=C(SCc2ccccc2)NC2=C(C(=O)CCC2)C1c1ccc2c(c1)OCO2 (configuration not stated)	KDM4E inh inconclusive, ALDH1A1 block inconclusive
O=C(NCc1ccccn1)Nc1cccc(NC(=O)NCc2ccccn2)c1	none
COc1ccc(OCC(=O)N(C)Cc2ccccc2)cc1	none
Cc1ccc(C(=O)N/N=C\c2ccccc2[N+](=O)[O-])cn1	none (no result: HPGD inh, PNC inhibitor)
CCCC(=O)N(C)c1nnc(-c2ccc(OC)cc2)s1	KDM4E inh inconclusive, ALDH1A1 block 28µM
COc1ccc(CNC(=S)Nc2ccc(S(N)(=O)=O)cc2)cc1	KDM4E inh inconclusive, ALDH1A1 block 28µM (no result: HPGD inh, PNC inhibitor)
N/C(=N/OS(=O)(=O)c1ccc([N+](=O)[O-])cc1)c1ccncc1	ALDH1A1 block 31.6µM (no result: HPGD inh, PNC inhibitor)
O=C(CCCCCN1C(=O)c2ccccc2C1=O)Nc1ccc2c(c1)OCCO2	ALDH1A1 block 28µM
O=C(O)C1CC[C@@](C(=O)O)(c2ccccc2)c2ccccc21 (some centres not stated)	none (no result: PNC inhibitor)
COCCN(C(=O)Cc1cccs1)c1nnc(-c2cccnc2)s1	PNC inhibitor -100, ALDH1A1 block inconclusive
Cn1c(=O)c2c(nc(CN3CCCCC3)n2CCc2ccccc2)n(C)c1=O	ALDH1A1 block inconclusive
CC1(NC(=O)COc2ccccc2-c2ccccc2)CCS(=O)(=O)C1 (configuration not stated)	PNC inhibitor -96
O=C(/C=C/c1ccccc1Cl)NCc1ccco1	HPGD inh 14µM, PNC inhibitor inconclusive, ALDH1A1 block inconclusive
Cn1cccc1C(=O)N1CCC2(CC1)CCN(c1ccccc1)CC2	none (no result: KDM4E inh, PNC inhibitor)
COc1ccc(-c2nc(S(=O)(=O)c3ccccc3)c(N3CCOCC3)o2)cc1	ALDH1A1 block 22.4µM
COc1ccc(-c2cc(C(=O)NN)[nH]n2)cc1	ALDH1A1 block 20µM
COc1cc2c(cc1NC(=O)CSc1nc3cc(Cl)ccc3s1)oc1ccccc12	PNC inhibitor inconclusive
O=C(Nc1ccc(Cl)cc1C(=O)Nc1ccccn1)c1ccco1	KDM4E inh inconclusive, HPGD inh inconclusive
COc1cc(C(=O)N2CCN(C(=O)COc3ccc4ccccc4c3)CC2)cc(OC)c1OC	ALDH1A1 block inconclusive
Cc1ccc(NC(=O)/C=C\C(=O)NCC(=O)O)cc1	ALDH1A1 block 28.2µM (no result: HPGD inh, PNC inhibitor)
Cc1ccc(-c2csc3ncnc(N4CCN(C(=O)c5ccccc5)CC4)c23)cc1	PNC inhibitor inconclusive, ALDH1A1 block 13µM
C=CCN1C(=O)C(O)(CC(=O)c2ccco2)c2cc(Br)ccc21 (configuration not stated)	ALDH1A1 block 7.94µM (no result: HPGD inh, PNC inhibitor)
CS(=O)(=O)N1CCc2cc(C(=O)N3CCCCC3)ccc21	HPGD inh 3.16µM
COC(=O)c1ccncc1C(=O)Nc1ccc(F)cc1	none (no result: HPGD inh, PNC inhibitor)
CCOc1ccc(N2C(=O)CC(SCc3nc4ccccc4[nH]3)C2=O)cc1 (configuration not stated)	ALDH1A1 block 4.5µM (no result: HPGD inh, PNC inhibitor)
COc1ccc(N(C)C(=O)c2cnc(N3CCN(c4ncccn4)CC3)c3ccccc23)cc1	HPGD inh 28µM
O=C(COC(=O)Cc1ccccc1F)Nc1cccc(S(=O)(=O)NC2=NCCCCC2)c1	none (no result: HPGD inh, PNC inhibitor)
COc1ccc2c(c1)C(=O)[C@@H](O)[C@H](c1ccc(OC)c(Br)c1)O2	KDM4E inh inconclusive, HPGD inh inconclusive, PNC inhibitor -114.6
CC(=O)N1c2ccccc2C(C)CC12CCCCC2 (configuration not stated)	PNC inhibitor -83
CC1CCc2nc(NC(=O)Cc3cccs3)sc2C1 (configuration not stated)	KDM4E inh inconclusive, PNC inhibitor inconclusive, ALDH1A1 block 20µM
Oc1cc(O)c2c(c1)O[C@H](c1ccc(O)c(O)c1)[C@@H](O)C2	KDM4E inh 25µM, ALDH1A1 block inconclusive (no result: PNC inhibitor)
CCCCCCCCCCCCCCCCCCCCCCO	none (no result: KDM4E inh, PNC inhibitor)
CC(=O)OCC(=O)c1c[nH]c2ccccc12	none (no result: HPGD inh, PNC inhibitor)
N#Cc1c(C(F)(F)F)cc(-c2ccccc2)nc1SCc1nc(N)nc(N2CCOCC2)n1	none
Cc1ccc(S(=O)(=O)Nc2ccc(NC(=O)/C=C/C(=O)O)cc2)cc1	ALDH1A1 block 35.5µM (no result: HPGD inh, PNC inhibitor)
CS(=O)(=O)c1ccc(/C=N\NC(N)=S)cc1	ALDH1A1 block inconclusive (no result: KDM4E inh, PNC inhibitor)
O=C(NCc1nc2ccccc2[nH]1)[C@H]1C[C@@H]1[C@H](NP(=O)(c1ccccc1)c1ccccc1)c1ccccc1	none (no result: PNC inhibitor)
CC1=C(C(=O)Nc2ccccc2C)C(c2ccc(C)o2)NC(=S)N1 (configuration not stated)	ALDH1A1 block inconclusive
Cc1ccc(C(=O)N/N=C\C=C\c2ccccc2[N+](=O)[O-])cn1	ALDH1A1 block 7.9µM (no result: HPGD inh, PNC inhibitor)
Cc1ccc2nc(NC(=O)Cc3cccs3)sc2c1	ALDH1A1 block 7.9µM
COC(=O)c1sc(S(=O)(=O)NCC(=O)O)c(C(=O)OC)c1C	none (no result: HPGD inh, PNC inhibitor)
CCCc1cc2c(n1CCc1ccc(Cl)cc1)C(C)C1CN(C(=O)c3ccccc3)C(C)(C(=O)OC)C21 (configuration not stated)	KDM4E inh inconclusive (no result: PNC inhibitor)
O=C(c1ccc(S(=O)(=O)NCC2CCCO2)cc1)N1CCN(c2cccc(Cl)c2)CC1 (configuration not stated)	none (no result: HPGD inh, PNC inhibitor)
Cn1c(SCC(=O)N/N=C/c2cc([N+](=O)[O-])ccc2O)nnc1-c1ccccc1	KDM4E inh 10µM (no result: HPGD inh, PNC inhibitor, ALDH1A1 block)
COc1ccc(NC(=O)N2CC[C@@]3(CCCN(C(=O)c4cccn4C)C3)C2)cc1	ALDH1A1 block inconclusive (no result: KDM4E inh, PNC inhibitor)
O=C(O)c1ccccc1NS(=O)(=O)c1ccc(NNC(=S)Nc2ccc(OC(F)F)cc2)c([N+](=O)[O-])c1	ALDH1A1 block 3.5µM (no result: HPGD inh, PNC inhibitor)
COc1ccc(Br)c(C(=O)NC2CCCC2)c1	none (no result: HPGD inh, PNC inhibitor)
O=C1c2cccnc2C(=O)N1CNc1ccc(Cl)cc1	none (no result: HPGD inh, PNC inhibitor)
CC1=NN(c2nc(-c3ccc(C)cc3)cs2)C(=O)C1N=Nc1ccccc1O (configuration not stated)	ALDH1A1 block inconclusive (no result: HPGD inh, PNC inhibitor)
CCOC(=O)N1CCN(C(=O)C2CCCN(Cc3nc(-c4ccc(Cl)cc4)oc3C)C2)CC1 (configuration not stated)	PNC inhibitor -100.5, ALDH1A1 block inconclusive
CSc1nc(-c2ccc(C)cc2)nc(C(Cl)Cl)n1	PNC inhibitor -106
Cc1cc(C)nc(SCc2nnc(SCC(N)=O)o2)n1	none (no result: HPGD inh, PNC inhibitor)
